Experimental data reported in PubChem BioAssay AID1159580 (chemical genetic matrix, 2015).
The campaign covered roughly 5,500 compounds. About 2,000 (36%) were called active. Another 18% or so got no clear call; they are omitted. No stated cut-off is given here; in the data, active means normalized growth mostly below about 0.91 (no sharp cut-off); inconclusive means no clear call, values can overlap the other calls; inactive means mostly above about 0.92. The list shows a part of the results.

Assay: chemical genetic growth profiling, strain panel (AID 1159580);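 further: tested at 20 µM; growth read once vehicle control cultures reached saturation at 30 °C; 1 = growth at the plate median or of vehicle wells; lower values mean less growth of the strain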
Conditions: S. cerevisiae deletion strains, growth OD

Measured: normalized growth

CN=C(NC#N)NCCSCc1nc(N=C(N)N)cs1
inactive: locus YAL021C, strain ccr4, active compounds read low 0.966 | locus YAL026C, strain drs2, active compounds read low 0.981 | locus YAL030W, strain snc1, active compounds read low 0.998 | locus YBL061C, strain skt5, active compounds read low 0.988 | locus YBR009C, strain hhf1, active compounds read low 0.99 | locus YBR023C, strain chs3, active compounds read low 0.991 | locus YBR171W, strain sec66, active compounds read low 0.975 | locus YBR231C, strain swc5, active compounds read low 0.986 | locus YBR279W, strain paf1, active compounds read low 0.99 | locus YCL011C, strain gbp2, active compounds read low 0.966 | locus YCL016C, strain dcc1, active compounds read low 0.984 | locus YCL061C, strain MRC1, active compounds read low 0.974 | locus YCL069W, strain vba3, active compounds read low 0.978 | locus YCR088W, strain abp1, active compounds read low 0.967 | locus YDL005C, strain med2, active compounds read low 0.986 | locus YDL040C, strain nat1, active compounds read low 0.994 | locus YDR001C, strain nth1, active compounds read low 0.978 | locus YDR069C, strain doa4, active compounds read low 0.988 | locus YDR137W, strain rgp1, active compounds read low 0.977 | locus YDR159W, strain sac3, active compounds read low 0.985 | locus YDR195W, strain ref2 0.957 | locus YDR297W, strain sur2, active compounds read low 0.976 | locus YDR334W, strain swr1, active compounds read low 0.944 | locus YDR335W, strain msn5, active compounds read low 0.974 | locus YDR392W, strain spt3, active compounds read low 0.977 | locus YEL003W, strain gim4, active compounds read low 0.977 | locus YEL037C, strain rad23, active compounds read low 0.937 | locus YEL061C, strain CIN8 (second series), active compounds read low 0.979 | locus YER015W, strain faa2, active compounds read low 0.981 | locus YER016W, strain bim1, active compounds read low 0.99 | locus YER111C, strain swi4, active compounds read low 0.993 | locus YER155C, strain BEM2 (second series), active compounds read low 0.99 | locus YFR010W, strain ubp6, active compounds read low 0.96 | locus YGL167C, strain pmr1, active compounds read low 0.982 | locus YGL173C, strain kem1, active compounds read low 0.983 | locus YGL227W, strain vid30, active compounds read low 0.981 | locus YGL240W, strain doc1, active compounds read low 0.991 | locus YGL253W, strain hxk2, active compounds read low 0.998 | locus YHR013C, strain ard1, active compounds read low 0.97 | locus YHR027C, strain rpn1, active compounds read low 0.984 | locus YHR142W, strain chs7, active compounds read low 0.947 | locus YJL092W, strain hpr5, active compounds read low 0.978 | locus YJL095W, strain BCK1 (second series), active compounds read low 0.984 | locus YJL115W, strain asf1, active compounds read low 0.959 | locus YJL129C, strain trk1, active compounds read low 0.971 | locus YJL154C, strain vps35, active compounds read low 0.979 | locus YJL164C, strain tpk1, active compounds read low 0.989 | locus YJL166W, strain qcr8, active compounds read low 0.987 | locus YJL187C, strain SWE1, active compounds read low 0.985 | locus YKL160W, strain elf1, active compounds read low 0.975 | locus YKR026C, strain gcn3, active compounds read low 0.963 | locus YKR091W, strain srl3, active compounds read low 0.986 | locus YLL001W, strain dnm1, active compounds read low 0.985 | locus YLL026W, active compounds read low 0.98 | locus YLL041C, strain sdh2, active compounds read low 0.973 | locus YLR027C, strain aat2, active compounds read low 0.984 | locus YLR221C, strain rsa3, active compounds read low 0.987 | locus YLR258W, strain gsy2, active compounds read low 0.996 | locus YLR262C, strain YPT6 (second series), active compounds read low 0.984 | locus YLR320W, strain mms22, active compounds read low 0.99 | locus YLR342W, strain FKS1, active compounds read low 0.987 | locus YLR357W, strain rsc2, active compounds read low 0.977 | locus YLR370C, strain arc18, active compounds read low 0.983 | locus YLR384C, strain iki3, active compounds read low 0.991 | locus YML120C, strain ndi1, active compounds read low 0.949 | locus YMR058W, strain fet3, active compounds read low 0.966 | locus YMR125W, strain sto1, active compounds read low 0.992 | locus YMR129W, active compounds read low 0.981 | locus YMR205C, strain PFK2, active compounds read low 0.994 | locus YMR231W, strain pep5, active compounds read low 0.984 | locus YNL071W, strain lat1, active compounds read low 0.977 | locus YNL209W, strain ssb2, active compounds read low 0.982 | locus YNL248C, strain rpa49, active compounds read low 0.94 | locus YNL322C, strain KRE1 (second series), active compounds read low 0.984 | locus YNR049C, strain mso1, active compounds read low 0.982 | locus YOR001W, strain rrp6, active compounds read low 0.975 | locus YOR070C, strain gyp1, active compounds read low 0.999 | locus YOR080W, strain dia2, active compounds read low 0.974 | locus YOR083W, strain WHI5, active compounds read low 0.975 | locus YOR106W, strain vam3, active compounds read low 0.983 | locus YOR265W, strain rbl2, active compounds read low 0.991 | locus YOR270C, strain vph1, active compounds read low 0.983 | locus YOR290C, strain snf2, active compounds read low 1.01 | locus YPL051W, strain arl3, active compounds read low 0.981 | locus YPL078C, strain atp4, active compounds read low 0.976 | locus YPL106C, strain sse1, active compounds read low 0.984 | locus YPL240C, strain hsp82, active compounds read low 0.971
